The results in this text go back to PubChem BioAssay (NCATS).

Experiment [1] can be described thus: AP1 Signaling Pathway (AID 357).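 Note: ME-180 reporter cells stimulated with EGF at its EC50 level; % is set by controls: 0 for no effect and ±100 for the full control effect.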 In a few lines: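 First, ME-180 AP-1-bla cells were cultured overnight at 37 °C in low-serum Opti-MEM. Next, titrated compounds with EC50 EGF were incubated 5 hours. Finally, CCF4 was added for 2.5 hours and the 460/530 nm ratio recorded.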
Experiment [2] deals with Cytochrome P450 1A2 (Homo sapiens) (UniProt P05177). In words: p450-cyp1a2 (AID 410; calls by dose curve; note: potency is the fitted concentration of half-maximal effect;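 for activity change, negative = inhibition: -100% = full effect of reference inhibitor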). In a few lines:
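Inhibition was calculated relative to 57 uM furafylline (full inhibition). The reaction used human CYP1A2 at 20nM with Luciferin-ME at its Km, 100uM, driven by an NADPH-regenerating system for 60 min at room temperature.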

The nature of experiment [3]: NFAT Signaling Pathway (AID 444).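 Note: carbachol stimulus at about its EC50 of 1 µM final; % is set by controls: 0 for no effect and ±100 for the full control effect.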 The settings on record: Jurkat NFAT-bla M1, carbachol, beta-lactamase ratio, 5 h; at 38 µM (top of the series) unless noted. The method, boiled down: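 Jurkat cells carrying an NFAT-driven β-lactamase reporter and co-transfected muscarinic M1 receptor were treated with compound plus carbachol (1 uM final, an EC50 level) for 5 h at 37 °C. CCF4 loading followed for 1 h at RT; 460/530 nm ratio gave %activity.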

In experiment [4] the target is Glucocorticoid receptor (Homo sapiens) (UniProt P04150). Briefly: GR-GFP Redistribution (AID 450;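 active = compounds whose dose series gives a full or clear partial fitted curve of increased nuclear translocation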; note: potency is the fitted concentration of half-maximal effect). To be noted: U2OS GR-GFP nuclear translocation, laser cytometry, 2 h.
Glucocorticoid receptor (Homo sapiens), sequence (P04150 whole entry, looked up, the tested form may be a part): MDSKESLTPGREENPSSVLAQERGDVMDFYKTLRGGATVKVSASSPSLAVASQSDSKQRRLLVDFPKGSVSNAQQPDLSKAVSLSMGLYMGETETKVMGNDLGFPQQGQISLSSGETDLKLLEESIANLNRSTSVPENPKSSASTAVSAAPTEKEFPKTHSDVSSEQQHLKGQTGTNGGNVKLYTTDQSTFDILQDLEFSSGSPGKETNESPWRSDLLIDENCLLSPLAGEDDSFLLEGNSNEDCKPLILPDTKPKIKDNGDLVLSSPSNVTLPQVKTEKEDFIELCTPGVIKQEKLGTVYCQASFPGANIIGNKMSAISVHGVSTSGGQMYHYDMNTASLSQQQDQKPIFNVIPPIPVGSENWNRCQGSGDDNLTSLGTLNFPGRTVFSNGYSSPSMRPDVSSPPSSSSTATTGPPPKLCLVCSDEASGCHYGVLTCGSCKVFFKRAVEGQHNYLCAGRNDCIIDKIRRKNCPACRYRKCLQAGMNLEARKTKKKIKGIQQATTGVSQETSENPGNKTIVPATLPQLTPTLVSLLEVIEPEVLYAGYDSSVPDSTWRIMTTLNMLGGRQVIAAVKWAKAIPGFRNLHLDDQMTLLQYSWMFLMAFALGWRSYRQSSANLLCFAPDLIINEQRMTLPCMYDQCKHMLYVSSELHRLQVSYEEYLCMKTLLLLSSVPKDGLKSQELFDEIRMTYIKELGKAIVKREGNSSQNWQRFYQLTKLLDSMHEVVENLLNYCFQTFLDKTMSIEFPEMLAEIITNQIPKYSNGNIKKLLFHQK
The target of experiment [5] is Mitogen-activated protein kinase 10 (Mus musculus) (UniProt Q61831). Briefly: JNK3 AlphaScreen Assay (AID 530).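 Note: kinase came from lysate of stimulated human HepG2 cells; signal reports phosphorylation of biotinylated GST-cJun 1-79 at Ser73 with 10 µM ATP; % is set by controls: 0 for no effect and ±100 for the full control effect.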 The method, boiled down: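 JNK3 came from HepG2 lysates pre-activated with IL-1beta and TNF-alpha and phosphorylated biotinylated GST-cJun (1-79) at 10 uM ATP, pH 7.6, room temperature. Compounds were titrated. AlphaScreen signal used anti-phospho-cJun (Ser73) antibody.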

Experiment [6] concerns the target Glucocorticoid receptor (Homo sapiens) (UniProt P04150). In words: GR-EFC Redistribution (AID 451; calls by dose curve; note: potency is the fitted concentration of half-maximal effect). The settings on record: CHO-K1 GR-EFC translocation, beta-gal luminescence, 2 h. In a few lines:
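CHO-K1 cells stably expressing nuclear-localized β-gal enzyme acceptor and GR fused C-terminally to the enzyme donor fragment; ligand-driven nuclear translocation restores β-gal by complementation. Compounds titrated up to 46 uM final, 2 h at 37 °C; luminescence read.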

A short description of experiment [7]: Cell Viability - BJ (AID 421; calls by dose curve;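 note: potency is the fitted concentration of half-maximal effect; cells exposed to compound for 40 hours at 37 °C before readout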). To be noted: BJ fibroblast viability, qHTS. In a few lines: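 Cytotoxicity as drop in intracellular ATP (CellTiter-Glo, 20 min RT) after 40 hr compound exposure of BJ fibroblasts at 37 °C. Titrations scaled between DMSO and 100 uM tamoxifen, Hill-fitted for AC50.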
(In general: qHTS replaces the single test concentration by a dilution series.)

Experiment [8] can be described thus: Cell Viability - Jurkat (AID 426;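 active = dose-dependent loss of cell ATP signal giving a full or clear fitted curve, ranked by lower potency value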;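 note: potency is the fitted concentration of half-maximal effect; cells exposed to compound for 40 hours at 37 °C before ATP read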). The settings on record: qHTS. The method, boiled down: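 Seed 5000 Jurkat E6-1 cells/well; add compound; incubate 40 hr at 37 °C; add CellTiter-Glo; wait 20 min at room temperature; read luminescence. Fit concentration-response with Hill equation for AC50.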
Experiment [9] is described as follows: Cell Viability - Hek293 (AID 427;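 active = compounds whose dose-response curve shows a full or clear partial loss of cell viability, called from curve shape rather than a numeric limit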;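 note: potency is the fitted concentration of half-maximal effect; cells exposed to compound for 40 hours at 37 °C before reading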). To be noted: qHTS. In a few lines:
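Luminescent ATP content (CellTiter-Glo, 20 min at room temperature) was measured after a 40 hr, 37 °C compound exposure of HEK293 cells. AC50 values came from Hill-equation fits of qHTS concentration-response data normalized to DMSO and 100 uM tamoxifen.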

The nature of experiment [10]: Cell Viability - HepG2 (AID 433; calls by dose curve;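 note: potency is the fitted concentration of half-maximal effect; cells exposed to compound for 40 hours; potency for ATP loss meaning cytotoxicity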). To be noted: qHTS. In a few lines: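 ATP luminescence (CellTiter-Glo) after 40 h compound exposure, 37 °C, HepG2, 1500 cells/well, complete medium. Normalized: DMSO = basal, 100 uM tamoxifen = 100% inhibition. AC50 via standard Hill equation.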
Experiment [11] can be described thus: Cell Viability - MRC5 (AID 434; calls by dose curve;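 note: potency is the fitted concentration of half-maximal effect; cells exposed to compound for 40 hours at 37 °C; potency reflects cytotoxicity seen as loss of intracellular ATP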). To be noted: MRC5 lung fibroblast viability, qHTS. In a few lines:
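MRC5 normal human lung fibroblasts (1500/well) were treated with compounds for 40 hr at 37 °C in complete medium, and viable cells were measured as intracellular ATP by CellTiter-Glo luminescence. AC50 came from Hill fits, normalized to DMSO and 100 uM tamoxifen.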

Experiment [12] is described as follows: Cell Viability - SK-N-SH (AID 435; calls by dose curve; note: potency is the fitted concentration of half-maximal effect). To be noted: SK-N-SH neuroblastoma cell viability qHTS. The method, boiled down: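 CellTiter-Glo ATP luminescence, 20 min RT read; cells pre-plated 5 hr, compound 40 hr at 37 °C, 1500 cells/well, complete medium. Normalized DMSO = 0, 100 uM tamoxifen = 100% inhibition; Hill-fit AC50.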
Experiment [13] can be described thus: Cell Viability - HUV-EC-C (AID 542; active = well fitted curve in the direction sought with a large enough effect; an effect the other way counts as inactive or inconclusive;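 note: cells exposed to compound for 40 hours; % is set by controls: 0 for no effect and ±100 for the full control effect; nearly all actives have a fitted effect of over 35% in size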). The method, boiled down: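 Decrease in cellular ATP, quantified by luciferase luminescence, reflects toxicity in normal human vascular endothelial HUV-EC-C cells given compound for 40 hr in complete culture medium. Values are AC50s from concentration-response curves.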
Experiment [14] can be described thus: Cell Viability - H-4-II-E (AID 543; active = well fitted curve in the direction sought with a large enough effect; an effect the other way counts as inactive or inconclusive;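 note: cells exposed to compound for 40 hours; % is set by controls: 0 for no effect and ±100 for the full control effect; nearly all actives have a fitted effect of over 35% in size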). The method, boiled down: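 Here, cytotoxicity is measured in the rat hepatoma line H-4-II-E as loss of intracellular ATP after 40 hr compound treatment, detected by luciferase luminescence.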
Experiment [15] in a line: Cell Viability - SH-SY5Y (AID 544; active = well fitted curve in the direction sought with a large enough effect; an effect the other way counts as inactive or inconclusive;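 note: cells exposed to compound for 40 hours; 0% = DMSO alone and -100% = 100 µM tamoxifen; nearly all actives have a fitted effect of over 55% in size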). In a few lines:
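Cytotoxicity is scored as a concentration-dependent fall in intracellular ATP in human SH-SY5Y cells treated 40 hr in complete culture medium. Potency is expressed as AC50 from a Hill equation fit.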

A short description of experiment [16]: Cell Viability - Renal Proximal Tubule (AID 545; active = well fitted curve in the direction sought with a large enough effect; an effect the other way counts as inactive or inconclusive;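 note: cells exposed to compound for 40 hours; 0% = DMSO only and -100% = 100 µM tamoxifen; nearly all actives have a fitted effect of over 40% in size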). The settings on record: renal proximal tubule cells viability; activity change, negative = cytotoxicity: at 91.7 µM (top of the series). The method, boiled down: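 Rat kidney proximal tubule cells, freshly isolated; 1000 cells/well, 5 hr settle, compound 40 hr 37 °C. CellTiter-Glo 20 min RT, luminescence read. AC50 by standard Hill fit.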

Experiment [17] in a line: Cell Viability - Mesenchymal (AID 546; active = well fitted curve in the direction sought with a large enough effect; an effect the other way counts as inactive or inconclusive;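 note: cells exposed to compound for 40 hours before reading; 0% = DMSO only and -100% = 100 µM tamoxifen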). In a few lines: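 Normal human renal glomerulus-derived kidney mesenchymal cells, 1000 per well in complete medium, were treated with compounds for 40 hr at 37 °C. Viability was read as intracellular ATP by CellTiter-Glo luminescence; AC50 values came from Hill-equation fits of qHTS concentration-response data.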
Experiment [18] is described as follows: Stat Signaling Pathway (AID 446).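 Note: ME-180 cervical cancer cells given 40 pM IL-6 alongside compound; SIE-controlled beta-lactamase reporter measured as 460/530 nm FRET emission ratio; % is set by controls: 0 for no effect and ±100 for the full control effect.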 To be noted: ME-180 SIE beta-lactamase reporter, IL-6 stimulated, 5 h; at 38 µM (top of the series) unless noted. The method, boiled down:
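Reporter line: ME-180 cervical carcinoma, SIE-beta-lactamase. Treatment: compound with 40 pM IL-6, 5 hrs, 37 C, in low-serum OPTI-MEM with 10 mM HEPES pH 7.3. Detection: 460/530 nm fluorescence.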

Where “and” joins values, the source holds several entries; their conditions need not be identical. Equal values may be shown once. Values without a mark were called inactive. Results filed as inconclusive are left out. Calls of active or inactive are those of the source. Unless noted, calls come from the whole dose curve; as a rule, active = well fitted curve in either direction with a large enough effect (not every such curve was filed as active); inconclusive = small, poorly fitted or top-dose-only effect, or another doubt; inactive = flat fitted curve, though single readings scatter.

Cytochrome P450 1A2 (Homo sapiens), sequence (P05177 whole entry, looked up): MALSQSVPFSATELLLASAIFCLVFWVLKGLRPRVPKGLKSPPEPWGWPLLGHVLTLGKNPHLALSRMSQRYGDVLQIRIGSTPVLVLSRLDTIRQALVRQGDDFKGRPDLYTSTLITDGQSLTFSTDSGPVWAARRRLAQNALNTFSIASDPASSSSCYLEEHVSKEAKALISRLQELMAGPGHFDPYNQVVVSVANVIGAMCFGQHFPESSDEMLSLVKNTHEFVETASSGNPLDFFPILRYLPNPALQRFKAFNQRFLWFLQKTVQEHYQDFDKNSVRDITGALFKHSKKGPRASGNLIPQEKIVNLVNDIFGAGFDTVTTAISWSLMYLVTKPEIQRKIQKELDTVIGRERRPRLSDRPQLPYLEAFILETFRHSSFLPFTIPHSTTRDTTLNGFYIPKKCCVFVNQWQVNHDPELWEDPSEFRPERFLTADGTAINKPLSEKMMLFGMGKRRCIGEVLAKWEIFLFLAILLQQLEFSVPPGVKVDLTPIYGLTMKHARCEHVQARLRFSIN

As for `N#CC(C#N)=Cc1cc(O)c(O)c(O)c1`, the molecule was called inactive in [1]. The Potency result in experiment [2] was “inactive”. Further, in experiment [3], the activity change, negative = inhibition was -8.53%. Also, the Potency in [4] is more than 46 µM.

In the case of `CCCN(CCC)CCc1c[nH]c2ccc(C(N)=O)cc12`, the molecule was called inactive in [1] and in experiment [5]. Moreover, the Potency in experiment [2] was 15.8 µM (active); in experiment [4], more than 46 µM. The activity change, negative = inhibition in experiment [3] was -26.6%.

`CCC1(C)CC(=O)NC(=O)C1`: the molecule was classed as inactive in experiment [1] and in experiment [5]. Besides, the Potency entry in experiment [2] was “inactive”. Further, the activity change, negative = inhibition in [3] is -6.48% [at 17.2 µM]. For the same molecule, the Potency in experiment [4] and in experiment [6] was more than 20.6 µM throughout.

As to `O=S1(=O)N(CCN2CC=C(c3c[nH]c4cc(F)ccc34)CC2)c2cccc3c2N1CCC3`, the result in experiment [1] and in [5] was inactive. Also, the Potency in experiment [2] is 3.98 µM (active); in experiment [4] it was more than 46 µM; in experiment [6], more than 46 µM. For the same molecule, the activity change, negative = inhibition in experiment [3] was -17.5%.

For `O=C1C=CC(=O)C=C1`, the molecule was called inactive in experiment [1] and in experiment [5]. Besides, the Potency entry in experiment [2], in experiment [13], in [14], in experiment [15], in experiment [16] and in experiment [17] was “inactive” throughout. The Potency in experiment [7] was more than 92 µM; in experiment [8], 31.4 µM (active); in [9], more than 92 µM; in experiment [10], more than 92 µM; in experiment [11], more than 92 µM; in [12] it was more than 92 µM. Also, in experiment [3], the activity change, negative = inhibition is -3.4%.

Turning to `CCS(=O)(=O)Nc1cccc(C(=C2CCCCC2)c2cnc[nH]2)c1`, the molecule was called inactive in experiment [1] and in experiment [5]. For the same molecule, the Potency in experiment [2] was 0.316 µM (active); in experiment [4], more than 46 µM. The activity change, negative = inhibition in experiment [3] was 4.67%.

As for `CN(N=O)c1ccc(O)c(O)c1`, the call in [1] was inactive. In addition, the Potency result in experiment [2] is “inactive”. Further, in [3], the activity change, negative = inhibition is 0.97%. In addition, the Potency in experiment [4] was more than 46 µM.

For `NC(=O)c1cc(N2CC2)c([N+](=O)[O-])cc1[N+](=O)[O-]`, the molecule was classed as inactive in experiment [1] and in experiment [5]. The Potency result in experiment [2] was “inactive”. Further, the activity change, negative = inhibition in experiment [3] was 1.65%. For the same molecule, in experiment [18], the activity, negative = inhibition was 19.5%. In addition, the Potency in experiment [4] and in experiment [6] was more than 46 µM in each case.

As to `COc1ccc2[nH]c3c(c2c1)CCNC3`, the outcome in [1] and in experiment [5] was inactive. Also, the Potency was 3.16 µM (active) in [2], more than 46 µM in experiment [4] and more than 46 µM in [6]. Also, the activity change, negative = inhibition in experiment [3] is 4.34%.

Take `Cc1[nH]c2ccc(O)cc2c1CCN`: the call in experiment [1] and in experiment [5] was inactive. For the same molecule, the Potency in [2] was 31.6 µM (active); in experiment [4], more than 46 µM. Moreover, the activity change, negative = inhibition in [3] is 10.3%.

With `Cc1sc2ccccc2c1CC1=NCCN1`, the call in experiment [1] and in [5] was inactive. Besides, the Potency was 2.51 µM (active) in [2], more than 46 µM in [4] and more than 46 µM in [6]. For the same molecule, the activity change, negative = inhibition in experiment [3] is -16.3%.

Regarding `NCCc1c[nH]c2ccc(C(N)=O)cc12`, the result in experiment [1] and in experiment [5] was inactive. Besides, the Potency in experiment [2] is 6.31 µM (active) and 1.26 µM (active); in [4], more than 46 µM. Further, the activity change, negative = inhibition in experiment [3] is 4.42%.
